Screening data deposited in PubChem by National Center for Advancing Translational Sciences (NCATS).
Shown are actives, neighbours in structure and some others; about 4.4% of the full set was active somewhere.
p53ts 39C kill – cytotoxicity in p53ts cells at nonpermissive temperature. 130,000 tested, 1.5% active. Potency, µM (series often up to 46.1 µM), for inactives: at the highest dose activity change, negative = cell killing, usual class: cytotoxic. H1299-p53A138V viability at 39C, ATP luminescence, 24 h. AID 902; further: nearly all actives have a fitted effect of over 55% in size
HPGD block – inhibitors of human 15-hydroxyprostaglandin dehydrogenase (HPGD). purified HPGD, NADH fluorescence kinetic, PGE2 substrate. Potency, µM, without a hit: at the top dose activity change, negative = inhibition, actives largely listed as inhibitors. 150,000 tested, 4.3% active. AID 894; active means well fitted inhibition curve with a large enough effect, not every such curve was filed as active; inconclusive means small, poorly fitted or top-dose-only effect, or another doubt; inactive means no such curve, though single readings can be large or run the other way
Target sequence (P15428 whole entry, looked up): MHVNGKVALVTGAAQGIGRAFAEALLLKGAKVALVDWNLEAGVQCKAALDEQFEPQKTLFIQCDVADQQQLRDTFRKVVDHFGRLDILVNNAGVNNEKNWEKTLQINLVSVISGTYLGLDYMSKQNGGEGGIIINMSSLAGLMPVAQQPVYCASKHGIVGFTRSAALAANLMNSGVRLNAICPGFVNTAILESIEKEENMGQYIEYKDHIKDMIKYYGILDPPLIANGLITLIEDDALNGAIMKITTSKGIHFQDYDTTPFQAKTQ
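NADH formation kinetics: reaction with 30 uM PGE2 and 1 mM NAD+ (final), 20 nM enzyme, Tris-HCl pH 8 with Tween 20, after 15 min compound preincubation at room temperature. Fluorescence change, last versus first of five reads.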
p53ts 32C tox – kills p53ts cells at the permissive temperature | 130,000 tested, 0.93% active | Potency, µM (highest dose often 46.1 µM), without a hit: top-dose activity change, negative = cytotoxicity, usual class: cytotoxic | H1299-p53A138V at 32C, ATP luminescence viability, 24 h;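 further: 0% = DMSO and -100% = full killing by reference compound; nearly all actives have a fitted effect of over 55% in size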
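ATP-content luminescence (ATPlite) read-out after 24 h compound exposure at 32C in H1299-p53A138V cells (600/well). Tested up to 46 uM. Normalized to DMSO (0%) and 100 uM tamoxifen (100% killing); Hill-fit AC50.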
ALOX12 inhib – inhibitors of human 12-lipoxygenase (ALOX12); Potency, µM (series often up to 57.1 µM), for the others: at the top dose activity change, negative = inhibition, hits mostly inhibitors; P18054; AID 1452; 150,000 tested, 0.12% active; purified 12-hLO, xylenol orange hydroperoxide absorbance; further: nearly all actives have a fitted effect of over 55% in size
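Lipoxygenase turnover measured by absorbance at 573 and 405 nm after Fe-XO development. Human 12hLO 150 nM, arachidonate 40 uM, pH 7.0 Hepes buffer with detergent; 15 min compound preincubation, 30 min reaction.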
Starred values were filed as active, the others as inactive. Unless noted, the call rests on the fitted dose curve; in most records, active means well fitted curve in the direction sought with a large enough effect; inconclusive means small, poorly fitted or top-dose-only effect, or another doubt; inactive means no such curve, though single readings can be large; an effect the other way counts as inactive or inconclusive. Unless noted, on the % scale 0 is the no-effect control and ±100 the full control effect; potency means the concentration at half of the fitted maximal effect.

For Cc1ccc(C(=O)OCC2OC3OC(C)(C)OC3C2O)cc1 (stereo unspecified) the results were HPGD block 3.98µM* and ALOX12 inhib 2.8%.
`O=C(Cc1ccccc1)NCC1CCCO1` (stereo unspecified) gave HPGD block -27.4% and ALOX12 inhib -2.5%.
`CN(Cc1ccccc1)C(=O)c1cccc(NC(=O)c2nsc3ccccc23)c1` gave p53ts 39C kill 10µM* and p53ts 32C tox inconclusive.
Screening Cc1ccc(NC(=O)CCSc2nc(-c3ccc4c(c3)OCO4)cc(C(F)(F)F)n2)c(C)c1 returned p53ts 39C kill inconclusive and p53ts 32C tox -3.5%.
Cc1cc(C(=O)NCc2cccs2)cs1 was read as p53ts 39C kill 3.2%, HPGD block 28.2µM*, p53ts 32C tox -5.2% and ALOX12 inhib 3.6%.
Screening C[C@H](CO)NC(=O)[C@H]1C[C@@H]1[C@H](NP(=O)(c1ccccc1)c1ccccc1)c1ccccc1 returned p53ts 39C kill -2.6%, HPGD block -7.3%, p53ts 32C tox 2.9% and ALOX12 inhib -5.8%.
Cn1c(=O)[nH]c(=O)c2c1nc(SCCN1CCOCC1)n2CCCc1ccccc1 was read as HPGD block 35.5µM* and ALOX12 inhib 0.9%.
For O=C(CCn1c(=O)c2cccn2c2ccc(F)cc21)NCCc1ccccc1Cl the results were p53ts 39C kill inconclusive and p53ts 32C tox -8.2%.
Screening CCOC(=O)N1CCN(Cc2nc3cc(NC(=O)C(C)C)ccc3n2C(C)C)CC1 returned p53ts 39C kill -6.2% and p53ts 32C tox 10.4%.
Screening O=C(NCc1ccco1)c1cccnc1-c1nc2ccccc2s1 returned p53ts 39C kill 7.1%, HPGD block 15.8µM*, p53ts 32C tox 3.1% and ALOX12 inhib -16.2%.
For COc1ccc(C)cc1S(=O)(=O)Nc1ccc(F)c(Cl)c1 the results were p53ts 39C kill 4.2%, HPGD block 28.2µM*, p53ts 32C tox 5.5% and ALOX12 inhib 7.8%.
COc1ccccc1NC(=O)Nc1ccc2c(c1)OCCO2 was read as p53ts 39C kill 12.6µM*, HPGD block -4.2%, p53ts 32C tox 10µM* and ALOX12 inhib -2.7%.
`CCN(CC)S(=O)(=O)c1ccc2c(c1)N(CC(=O)NCCCN1CCN(c3ccc(OC)cc3)CC1)C(=O)CO2` gave p53ts 39C kill -9.3% and p53ts 32C tox 4.6%.
Nc1ccc(CCNc2ncnc3c2ncn3[C@@H]2O[C@@H](CO)[C@H](O)[C@@H]2O)cc1 was read as p53ts 39C kill 11.3%, p53ts 32C tox 15.9% and ALOX12 inhib -6.0%.
Screening c1ccc2c(N3CCNCC3)nc(-c3ccc4c(c3)OCO4)nc2c1 returned p53ts 39C kill -17.7%, HPGD block -29.0%, p53ts 32C tox 15.2% and ALOX12 inhib -7.1%.
Cc1c(Cl)cccc1NC(=O)c1cc(S(=O)(=O)N2CCCCC2)cn1C was read as p53ts 39C kill -4.2% and p53ts 32C tox -10.4%.
Screening COC(=O)c1ccc(C(=O)OC)c(NC(=O)N2CC3CCCN3c3ccccc32)c1 (stereo unspecified) returned p53ts 39C kill -9.7% and p53ts 32C tox 10.3%.
CC1CCCC2(C1)NC(=S)N(c1ccccc1)N2 (stereo unspecified) was read as HPGD block -6.3% and ALOX12 inhib inconclusive.
`O=C(c1cccc(F)c1)N1CCC2(CC1)CN(c1ncccn1)C2` gave p53ts 39C kill 5.4%, HPGD block inconclusive, p53ts 32C tox 0.3% and ALOX12 inhib 0.4%.
CCN1CCN(c2ncnc3c2cnn3-c2cc(Cl)ccc2C)CC1 was read as p53ts 39C kill inconclusive and p53ts 32C tox -1.6%.
N#CC(C#N)=NNc1ccc(S(=O)(=O)N2CCCCC2)cc1 was read as HPGD block 31.6µM* and ALOX12 inhib -1.2%.
For CN(Cc1ccccc1)C(=O)Nc1ccc2c(c1)N(C)C(=O)c1ccccc1S2 the results were p53ts 39C kill 12.6µM* and p53ts 32C tox inconclusive.
`COc1cccc(-c2cc(C(=O)N3CCCCC3C)no2)c1` (stereo unspecified) gave p53ts 39C kill inconclusive, HPGD block 15.8µM*, p53ts 32C tox inconclusive and ALOX12 inhib -3.3%.
Screening Cc1cccc(OCCn2c(=S)[nH]c3ccccc32)c1 returned p53ts 39C kill 25.6%, HPGD block 2µM*, p53ts 32C tox 12.2% and ALOX12 inhib 28.2µM*.
`O=S(=O)(NCCc1csc2nc(-c3ccc(Cl)cc3)nn12)c1ccc(Oc2ccccc2)cc1` gave p53ts 39C kill -15.7% and p53ts 32C tox 12.4%.
Screening Cc1ccc(-n2nnc3c(=O)n(Cc4cccc(C)c4)cnc32)cc1 returned p53ts 39C kill 21.9%, HPGD block 3.98µM*, p53ts 32C tox -18.3% and ALOX12 inhib -2.9%.
`O=C(NCc1ccccc1)c1nc2c(nnn2Cc2cccc(Cl)c2)c(=O)[nH]1` gave p53ts 39C kill 31.1%, HPGD block 2.51µM*, p53ts 32C tox -7.4% and ALOX12 inhib -1.2%.
Screening Cc1ccn2c(c1)nc(=S)n2C(=O)c1ccccc1 returned HPGD block 25.1µM* and ALOX12 inhib 5.0%.
Screening c1ccc2c(c1)Cn1c-2nc2ccccc21 returned p53ts 39C kill 7.94µM*, HPGD block -27.5%, p53ts 32C tox 12.6µM* and ALOX12 inhib 3.3%.
`O=C(NCc1ccccc1Cl)C1CCC(CNS(=O)(=O)c2ccc(Br)s2)CC1` (stereo unspecified) gave p53ts 39C kill 12.6µM* and p53ts 32C tox inconclusive.
For O=C(O)CSc1nc(-c2ccccc2)nc2c1oc1ccccc12 the results were p53ts 39C kill 1.0%, HPGD block inconclusive, p53ts 32C tox 0.2% and ALOX12 inhib -5.4%.
Screening COc1ccc(NC(=S)NCc2ccc(S(N)(=O)=O)cc2)c(OC)c1 returned p53ts 39C kill -1.1%, HPGD block 14.1µM* and ALOX12 inhib -5.7%.
CCc1cccc(NC(=O)c2ccc3c(c2)N(Cc2cccc(Cl)c2)C(=O)c2ccccc2S3=O)c1 (stereo unspecified) was read as p53ts 39C kill 5.3% and p53ts 32C tox 0.2%.
O=C(C1CCC(CNc2c(N3CCCCC3)c(=O)c2=O)CC1)N1CCCCC1 (stereo unspecified) was read as p53ts 39C kill 6.5%, HPGD block 0.398µM*, p53ts 32C tox 1.8% and ALOX12 inhib -0.8%.
Screening Cc1ccc(-c2nc(CS(=O)CC(=O)NCc3ccccc3)c(C)o2)cc1 (stereo unspecified) returned p53ts 39C kill -0.6%, HPGD block -2.1%, p53ts 32C tox -0.5% and ALOX12 inhib -2.2%.
`COc1ccc(OC)c(NC(=O)Cc2coc3ccc4ccccc4c23)c1` gave HPGD block inconclusive and ALOX12 inhib 0.6%.
`Nc1nonc1C(=O)NCCNCc1cccc(Cl)c1Cl` gave p53ts 39C kill 18.4% and p53ts 32C tox -3.8%.
Screening CCC1CCCCN1S(=O)(=O)c1ccc(NC(=O)CSc2ncccc2C(=O)O)cc1 (stereo unspecified) returned p53ts 39C kill -0.4%, HPGD block 14.1µM*, p53ts 32C tox -7.2% and ALOX12 inhib -3.4%.
For CC(C)CNC(=S)Nc1ccc(S(N)(=O)=O)cc1 the results were HPGD block inconclusive and ALOX12 inhib 0.2%.
